Data on 1 compound can be found in the supplement of paper PMC11732987, “Enantioselective OTUD7B fragment discovery through chemoproteomics screening and high-throughput optimisation” (Communications Chemistry, 2025).

Assay in all cases: log2 ratio of Biotin-Ahx-Ub-VS probe labelling (fragment/DMSO); higher = less target engagement (more negative = stronger competition), active = hit call of the paper (q ≤ 0.05, log2 ratio ≤ -1)
Holding throughout (settings): compound concentration: 200 uM; treatment time: 3 h

For experiment [1], the target named is USP34 (UniProt Q70CQ2). The method, boiled down: (§1)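 Triplicate samples of HEK293T lysate, 495 µg each, received fragment at 200 µM or vehicle for 3 h, followed by Biotin-Ahx-Ub-VS (0.5 µM final) for 1 h. After NeutrAvidin enrichment of labelled DUBs and LysC/trypsin digestion, peptides were run by diaPASEF LC-MS/MS. The values are average log2 fragment/vehicle ratios from global-median-normalised Spectronaut label-free quantities, tested by unpaired t-test on proteins having ≥2 unique peptides.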
Chain of USP34 (Q70CQ2 whole entry, the tested form may be a part): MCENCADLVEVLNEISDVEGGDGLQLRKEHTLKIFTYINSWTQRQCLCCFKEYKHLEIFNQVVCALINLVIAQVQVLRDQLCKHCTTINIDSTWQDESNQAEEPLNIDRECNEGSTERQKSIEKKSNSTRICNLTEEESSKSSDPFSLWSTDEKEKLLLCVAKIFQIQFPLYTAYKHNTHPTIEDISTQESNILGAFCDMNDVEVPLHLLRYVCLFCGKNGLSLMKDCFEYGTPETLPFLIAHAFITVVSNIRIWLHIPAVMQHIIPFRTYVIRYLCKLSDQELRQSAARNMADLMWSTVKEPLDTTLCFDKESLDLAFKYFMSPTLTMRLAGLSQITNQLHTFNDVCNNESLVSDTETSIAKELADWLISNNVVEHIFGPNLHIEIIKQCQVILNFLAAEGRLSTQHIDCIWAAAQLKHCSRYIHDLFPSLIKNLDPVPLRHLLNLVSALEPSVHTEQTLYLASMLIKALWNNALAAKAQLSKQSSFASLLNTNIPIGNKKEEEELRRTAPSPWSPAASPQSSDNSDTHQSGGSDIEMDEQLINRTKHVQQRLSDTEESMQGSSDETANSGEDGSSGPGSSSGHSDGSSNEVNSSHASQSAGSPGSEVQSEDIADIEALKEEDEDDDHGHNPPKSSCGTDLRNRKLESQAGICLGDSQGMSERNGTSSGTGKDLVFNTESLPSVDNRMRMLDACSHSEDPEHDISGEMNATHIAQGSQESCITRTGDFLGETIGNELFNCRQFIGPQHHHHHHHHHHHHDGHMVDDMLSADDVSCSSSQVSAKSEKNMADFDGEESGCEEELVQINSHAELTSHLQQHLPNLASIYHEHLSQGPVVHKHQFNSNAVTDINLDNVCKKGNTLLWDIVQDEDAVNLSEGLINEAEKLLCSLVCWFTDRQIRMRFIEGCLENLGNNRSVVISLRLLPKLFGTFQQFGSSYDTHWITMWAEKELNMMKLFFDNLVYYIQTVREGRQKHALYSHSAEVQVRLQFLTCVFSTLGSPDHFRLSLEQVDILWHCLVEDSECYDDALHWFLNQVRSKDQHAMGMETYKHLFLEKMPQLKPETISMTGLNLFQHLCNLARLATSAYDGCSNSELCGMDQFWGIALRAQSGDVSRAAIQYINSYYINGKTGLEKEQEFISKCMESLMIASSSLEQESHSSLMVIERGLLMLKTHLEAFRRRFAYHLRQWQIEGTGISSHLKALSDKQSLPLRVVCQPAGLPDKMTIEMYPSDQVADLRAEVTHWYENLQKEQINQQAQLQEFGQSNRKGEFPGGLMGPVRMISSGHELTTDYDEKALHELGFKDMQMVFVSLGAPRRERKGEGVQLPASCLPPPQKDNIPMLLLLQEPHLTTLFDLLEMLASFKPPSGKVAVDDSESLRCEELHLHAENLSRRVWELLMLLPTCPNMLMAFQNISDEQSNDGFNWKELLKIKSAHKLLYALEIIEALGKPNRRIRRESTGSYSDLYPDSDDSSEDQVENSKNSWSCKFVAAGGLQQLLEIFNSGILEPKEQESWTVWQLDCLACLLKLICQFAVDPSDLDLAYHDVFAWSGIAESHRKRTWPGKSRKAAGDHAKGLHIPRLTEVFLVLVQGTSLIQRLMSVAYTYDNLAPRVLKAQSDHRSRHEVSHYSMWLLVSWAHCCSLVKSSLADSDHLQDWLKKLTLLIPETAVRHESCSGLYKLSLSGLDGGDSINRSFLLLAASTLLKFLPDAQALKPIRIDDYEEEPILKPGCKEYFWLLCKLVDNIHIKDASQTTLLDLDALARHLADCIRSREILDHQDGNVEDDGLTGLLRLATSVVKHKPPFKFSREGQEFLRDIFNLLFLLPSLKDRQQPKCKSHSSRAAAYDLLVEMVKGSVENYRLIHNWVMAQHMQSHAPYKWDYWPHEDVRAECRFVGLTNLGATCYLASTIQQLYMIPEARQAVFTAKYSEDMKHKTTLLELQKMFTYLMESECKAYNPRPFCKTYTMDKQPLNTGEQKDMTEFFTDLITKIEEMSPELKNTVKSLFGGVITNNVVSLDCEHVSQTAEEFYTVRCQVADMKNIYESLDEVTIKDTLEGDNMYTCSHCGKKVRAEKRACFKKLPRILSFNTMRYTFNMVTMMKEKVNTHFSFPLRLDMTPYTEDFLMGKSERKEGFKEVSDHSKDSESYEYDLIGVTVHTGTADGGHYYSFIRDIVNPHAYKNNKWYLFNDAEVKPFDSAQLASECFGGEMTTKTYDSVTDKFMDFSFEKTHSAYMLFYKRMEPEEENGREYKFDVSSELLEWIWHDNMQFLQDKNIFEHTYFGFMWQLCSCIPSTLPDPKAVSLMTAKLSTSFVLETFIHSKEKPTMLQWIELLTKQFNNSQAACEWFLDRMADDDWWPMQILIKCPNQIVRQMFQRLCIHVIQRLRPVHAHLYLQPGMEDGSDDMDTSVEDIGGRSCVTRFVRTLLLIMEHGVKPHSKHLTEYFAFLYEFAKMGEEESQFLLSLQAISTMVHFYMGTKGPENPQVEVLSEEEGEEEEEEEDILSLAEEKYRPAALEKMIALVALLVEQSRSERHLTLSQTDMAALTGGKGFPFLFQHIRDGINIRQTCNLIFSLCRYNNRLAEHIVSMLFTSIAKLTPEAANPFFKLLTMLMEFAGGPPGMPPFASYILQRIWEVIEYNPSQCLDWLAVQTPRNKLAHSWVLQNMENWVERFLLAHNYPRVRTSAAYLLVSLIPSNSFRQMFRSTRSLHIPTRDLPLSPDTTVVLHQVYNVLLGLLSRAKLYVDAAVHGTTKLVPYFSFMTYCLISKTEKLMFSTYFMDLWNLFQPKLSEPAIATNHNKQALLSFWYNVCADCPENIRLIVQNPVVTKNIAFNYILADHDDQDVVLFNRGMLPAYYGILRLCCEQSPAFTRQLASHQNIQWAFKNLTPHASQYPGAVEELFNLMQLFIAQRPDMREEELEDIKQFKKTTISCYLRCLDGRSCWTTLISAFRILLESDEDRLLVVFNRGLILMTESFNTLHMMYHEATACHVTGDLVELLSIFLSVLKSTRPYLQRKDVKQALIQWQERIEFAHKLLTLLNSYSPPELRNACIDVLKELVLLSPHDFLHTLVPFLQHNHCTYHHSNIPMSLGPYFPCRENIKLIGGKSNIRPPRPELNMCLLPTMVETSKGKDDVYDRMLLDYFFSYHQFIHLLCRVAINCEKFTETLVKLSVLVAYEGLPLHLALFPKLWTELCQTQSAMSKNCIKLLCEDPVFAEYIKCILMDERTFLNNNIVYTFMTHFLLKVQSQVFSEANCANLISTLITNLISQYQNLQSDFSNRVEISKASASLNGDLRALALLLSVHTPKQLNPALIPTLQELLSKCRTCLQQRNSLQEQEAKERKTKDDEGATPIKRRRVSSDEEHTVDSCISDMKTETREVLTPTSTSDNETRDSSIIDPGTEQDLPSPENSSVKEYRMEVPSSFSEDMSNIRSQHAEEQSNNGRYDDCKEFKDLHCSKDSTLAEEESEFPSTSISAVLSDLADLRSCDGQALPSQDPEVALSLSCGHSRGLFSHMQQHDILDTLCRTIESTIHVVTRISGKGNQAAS

For experiment [2], the target named is T1, USP36 (UniProt Q9P275).
T1 sequence (whole entry): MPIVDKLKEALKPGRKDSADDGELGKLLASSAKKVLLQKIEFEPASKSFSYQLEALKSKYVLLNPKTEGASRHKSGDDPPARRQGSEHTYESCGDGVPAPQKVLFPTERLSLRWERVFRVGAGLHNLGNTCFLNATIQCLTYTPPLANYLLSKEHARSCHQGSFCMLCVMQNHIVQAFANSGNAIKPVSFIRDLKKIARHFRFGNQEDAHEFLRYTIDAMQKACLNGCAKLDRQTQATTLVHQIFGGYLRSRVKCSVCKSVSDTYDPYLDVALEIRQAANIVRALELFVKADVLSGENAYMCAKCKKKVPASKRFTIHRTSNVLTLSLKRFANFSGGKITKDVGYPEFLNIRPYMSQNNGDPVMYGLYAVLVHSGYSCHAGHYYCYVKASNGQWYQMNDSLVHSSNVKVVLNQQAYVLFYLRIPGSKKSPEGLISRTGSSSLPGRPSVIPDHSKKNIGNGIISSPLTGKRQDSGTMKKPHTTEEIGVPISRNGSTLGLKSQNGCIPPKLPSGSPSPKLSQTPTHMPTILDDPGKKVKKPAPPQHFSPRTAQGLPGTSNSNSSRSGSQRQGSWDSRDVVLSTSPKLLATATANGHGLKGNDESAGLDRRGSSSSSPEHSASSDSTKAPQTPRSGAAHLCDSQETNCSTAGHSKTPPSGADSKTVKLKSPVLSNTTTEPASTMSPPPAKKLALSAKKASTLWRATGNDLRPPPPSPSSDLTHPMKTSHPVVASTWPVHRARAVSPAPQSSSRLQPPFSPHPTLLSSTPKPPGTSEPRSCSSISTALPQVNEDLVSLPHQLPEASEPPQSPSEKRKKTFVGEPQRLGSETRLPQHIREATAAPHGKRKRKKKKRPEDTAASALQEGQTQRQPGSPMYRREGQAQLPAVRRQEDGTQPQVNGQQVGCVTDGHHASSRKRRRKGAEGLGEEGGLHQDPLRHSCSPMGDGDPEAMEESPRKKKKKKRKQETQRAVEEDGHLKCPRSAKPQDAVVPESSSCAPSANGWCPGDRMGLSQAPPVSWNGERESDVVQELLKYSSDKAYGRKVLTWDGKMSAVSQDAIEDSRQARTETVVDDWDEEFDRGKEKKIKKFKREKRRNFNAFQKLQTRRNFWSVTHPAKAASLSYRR
The method, boiled down: as §1

For experiment [3], the target named is T2, USP38 (UniProt Q8NB14).
T2 sequence (whole entry): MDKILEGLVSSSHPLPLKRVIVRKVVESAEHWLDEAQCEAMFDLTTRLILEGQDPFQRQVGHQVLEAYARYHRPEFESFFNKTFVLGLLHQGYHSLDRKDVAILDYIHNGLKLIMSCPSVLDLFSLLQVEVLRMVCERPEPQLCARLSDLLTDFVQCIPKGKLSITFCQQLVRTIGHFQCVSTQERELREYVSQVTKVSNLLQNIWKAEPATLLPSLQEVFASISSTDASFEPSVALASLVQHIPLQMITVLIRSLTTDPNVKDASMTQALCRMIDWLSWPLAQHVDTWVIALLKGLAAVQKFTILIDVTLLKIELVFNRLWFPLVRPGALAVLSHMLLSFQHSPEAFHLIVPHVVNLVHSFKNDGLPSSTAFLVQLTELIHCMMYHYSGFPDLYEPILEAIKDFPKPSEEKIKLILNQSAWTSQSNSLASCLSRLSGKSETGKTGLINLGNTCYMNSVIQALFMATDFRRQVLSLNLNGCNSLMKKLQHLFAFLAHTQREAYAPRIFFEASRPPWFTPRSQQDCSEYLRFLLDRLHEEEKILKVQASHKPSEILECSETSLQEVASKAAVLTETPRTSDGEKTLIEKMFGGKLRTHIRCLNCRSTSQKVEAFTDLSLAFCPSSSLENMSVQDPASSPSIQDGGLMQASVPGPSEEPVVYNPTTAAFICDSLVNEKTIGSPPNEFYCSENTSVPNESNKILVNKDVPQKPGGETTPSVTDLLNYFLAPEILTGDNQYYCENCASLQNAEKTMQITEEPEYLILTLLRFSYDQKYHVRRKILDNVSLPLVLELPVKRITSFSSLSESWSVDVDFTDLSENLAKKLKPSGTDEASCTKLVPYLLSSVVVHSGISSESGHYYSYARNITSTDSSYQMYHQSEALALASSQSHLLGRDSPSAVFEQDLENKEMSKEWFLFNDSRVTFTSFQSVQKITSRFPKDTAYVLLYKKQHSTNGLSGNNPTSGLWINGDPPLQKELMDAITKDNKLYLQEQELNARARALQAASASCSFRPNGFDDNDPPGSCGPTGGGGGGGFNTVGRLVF
In short, it runs like this:
as §1

For experiment [4], the target named is T3, USP39 (UniProt Q53GS9).
T3 sequence (whole entry): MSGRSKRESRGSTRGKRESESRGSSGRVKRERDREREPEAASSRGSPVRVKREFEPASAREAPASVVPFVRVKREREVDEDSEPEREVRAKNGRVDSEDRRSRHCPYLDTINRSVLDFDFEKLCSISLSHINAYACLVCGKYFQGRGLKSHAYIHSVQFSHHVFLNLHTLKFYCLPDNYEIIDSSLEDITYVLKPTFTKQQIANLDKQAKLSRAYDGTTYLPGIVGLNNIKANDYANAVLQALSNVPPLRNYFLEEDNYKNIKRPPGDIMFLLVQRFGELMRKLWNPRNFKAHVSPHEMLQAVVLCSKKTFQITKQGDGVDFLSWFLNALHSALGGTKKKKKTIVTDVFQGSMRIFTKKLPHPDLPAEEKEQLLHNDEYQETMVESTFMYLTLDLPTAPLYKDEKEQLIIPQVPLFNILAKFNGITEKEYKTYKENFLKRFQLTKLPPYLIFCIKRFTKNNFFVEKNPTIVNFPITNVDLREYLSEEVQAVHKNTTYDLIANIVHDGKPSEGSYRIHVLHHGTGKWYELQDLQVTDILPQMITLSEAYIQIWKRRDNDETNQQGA
In short, it runs like this:
as §1

For experiment [5], the target named is T4, USP4 (UniProt Q13107).
T4 sequence (whole entry): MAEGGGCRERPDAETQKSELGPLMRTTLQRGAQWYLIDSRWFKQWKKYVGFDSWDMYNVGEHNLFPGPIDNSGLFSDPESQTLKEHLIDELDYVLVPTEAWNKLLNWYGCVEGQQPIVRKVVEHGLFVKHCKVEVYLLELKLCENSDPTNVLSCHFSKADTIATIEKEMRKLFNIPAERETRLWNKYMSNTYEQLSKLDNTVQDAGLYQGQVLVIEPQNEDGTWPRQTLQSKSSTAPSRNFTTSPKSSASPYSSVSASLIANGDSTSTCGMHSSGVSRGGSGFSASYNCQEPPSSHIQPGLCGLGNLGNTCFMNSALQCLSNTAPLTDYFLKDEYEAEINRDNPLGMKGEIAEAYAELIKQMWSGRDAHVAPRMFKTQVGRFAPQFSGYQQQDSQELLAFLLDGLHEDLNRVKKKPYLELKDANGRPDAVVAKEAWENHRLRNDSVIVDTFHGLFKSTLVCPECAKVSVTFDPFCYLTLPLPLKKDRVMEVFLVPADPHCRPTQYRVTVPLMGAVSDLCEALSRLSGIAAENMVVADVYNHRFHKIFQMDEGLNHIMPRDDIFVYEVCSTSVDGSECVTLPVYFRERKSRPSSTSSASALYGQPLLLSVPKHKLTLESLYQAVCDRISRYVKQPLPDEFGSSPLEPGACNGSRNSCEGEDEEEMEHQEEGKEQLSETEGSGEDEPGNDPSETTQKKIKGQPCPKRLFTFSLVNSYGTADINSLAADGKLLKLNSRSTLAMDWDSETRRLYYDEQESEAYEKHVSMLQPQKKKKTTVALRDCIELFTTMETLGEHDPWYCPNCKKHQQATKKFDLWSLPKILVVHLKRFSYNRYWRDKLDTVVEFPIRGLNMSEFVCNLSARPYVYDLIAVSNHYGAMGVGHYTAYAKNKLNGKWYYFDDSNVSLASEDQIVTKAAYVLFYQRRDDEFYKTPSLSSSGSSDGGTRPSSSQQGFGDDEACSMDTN
The method, boiled down:
as §1

The structures appear in SMILES notation. Values without a mark were called inactive.

In the case of `O=C(CCl)N1CC=C(c2c[nH]c3ccccc23)CC1`, the “log2 ratio of Biotin-Ahx-Ub-VS probe labelling” value in experiment [1] was -0.9; in experiment [2], 0.0858; in experiment [3] it was -0.476; in experiment [4] it was 0.536; in experiment [5] it was -1.2 (active).
